A selection: hits, their analogues and other compounds. The true share with any hit is near 1.1%.
HTR5A ag ctr: activates human HTR5A in OPRM1-OPRD1 agonist counter-screen. P47898. HTR5A agonist assay, luminescence, cell-based. AID 504692. 340,000 compounds, 0.61% hits. activation, % at 9.3 µM; in the data active = activation mostly above about 9.5%, no sharp cut-off; inactive = mostly below about 7.6%;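 note: 0% = cells with vehicle only and 100% = reference agonist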
MOR-DOR inv ag: mu-delta opioid heterodimer inverse agonism | P35372+P41143 | cell-based MOR-DOR heterodimer luminescence | inhibition, % at 9.3 µM | 340,000 compounds, 0.21% hits | AID 504357; in the data active = inhibition above about 22%, passing the limit was not always enough;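 note: 0% = cells with DMSO and 100% = wells without cells with DMSO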
HTR5A inv ag: HTR5A inverse agonism, opioid heterodimer counter-screen; 340,000 compounds, 0.083% hits; HTR5A cell line, luminescence; inhibition, % at 9.3 µM; P47898; in the data active = inhibition mostly above about 23%, no sharp cut-off; inactive = mostly below about 18%;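 note: 0% = cells with DMSO and 100% = no-cell wells with DMSO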
MOR-DOR ag: agonists of human mu-delta opioid receptor heterodimerization | cells, OPRM1-OPRD1 heterodimerization, luminescence | activation, % at 9.3 µM | 340,000 compounds, 0.3% hits | AID 504326;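 note: 0% = vehicle-treated cells and 100% = reference agonist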
OPRM1-D1 ag cf: OPRM1-OPRD1 heterodimer agonism, confirmation. shares compounds with MOR-DOR ag. cells, MOR-DOR heterodimerization, luminescence complementation. activation, % at 9.3 µM. 830 compounds, 45% hits. AID 504904;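 note: 0% = vehicle-treated cells and 100% = reference agonist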
HTR5A ag ctr2: HTR5A agonism, opioid heterodimer counter-screen; shares compounds with MOR-DOR ag; 830 compounds, 8% hits; HTR5A agonist counterscreen, cell luminescence; activation, % at 9.3 µM; in the data active = activation above about 17%;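 note: 0% = vehicle-treated cells and 100% = reference agonist response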
* marks the source's active call; other numbers are inactive results; i = inactive; . = not tested or not shown. Cut-off read from the data, not from the text of the source, unless noted: active = activation above about 18%; inactive = the rest.

SMILES | HTR5A ag ctr | MOR-DOR inv ag | HTR5A inv ag | MOR-DOR ag | OPRM1-D1 ag cf | HTR5A ag ctr2
COc1ccc(CNC(=O)C(c2ccncc2)N(C(=O)Cc2cccs2)c2ccccc2)cc1 (centres undefined) | 0 | 5 | -21 | -1 | . | .
O=C(N/N=C/c1c(O)ccc2ccccc12)c1ccc(Br)o1 | 4 | -139 | -16 | 24* | -3 | -6
COC(=O)NCC(c1ccc2c(c1)OCO2)N1CCN(c2ccccc2)CC1 (centres undefined) | 0 | i | -4 | 217* | 193* | 1
O=C1[C@H]2[C@@H](c3ccc(Cl)cc3)N3C(=O)N(c4cccc(F)c4)C(=O)[C@@]3(Cc3ccc(Cl)cc3)[C@H]2C(=O)N1C1CCCCC1 | 1 | 14 | 11 | -3 | . | .
CC(OC(=O)c1n[nH]c2ccccc12)C(=O)Nc1ccccc1[N+](=O)[O-] (centres undefined) | -1 | -124 | -19 | 32* | 15 | 4
COc1cccc(N=c2oc3ccc(OC)cc3cc2-c2nc3ccccc3[nH]2)c1 | 4 | -102 | -30 | 19* | 26* | 8
COc1ccc(S(=O)(=O)Nc2ccccc2C(=O)N2CCCC2)cc1OC | 7 | 1 | -21 | 0 | . | .
Cc1ccc(-c2n[nH]c(=S)n2/N=C/C=C\c2ccccc2[N+](=O)[O-])cc1 | -4 | -13 | 9 | 3 | . | .
CCCCCCn1c(SCC(=O)Nc2cc(C)on2)nc2ccccc2c1=O | 3 | -121 | -19 | 21* | 26* | 17*
Cc1ccc(C)c(CN2C(=O)c3ccccc3S(=O)c3ccc(C(=O)N4CCN(c5ccccn5)CC4)cc32)c1 (centres undefined) | 1 | -126 | -29 | 27* | 14 | 7
CC(C)(C)c1ccc(C(=O)OCC(=O)N2CCC(c3ccccc3)=N2)cc1 | -4 | 3 | 11 | -1 | . | .
Cc1cc2oc(C(=O)N(Cc3ccccc3)C3CCS(=O)(=O)C3)c(C)c2cc1C (centres undefined) | 6 | -216 | -7 | 40* | 21* | -4
O=S(=O)(c1ccc2c(c1)OCCO2)N1CCN(Cc2ccc3c(c2)OCO3)CC1 | -1 | 16 | -7 | -3 | . | .
COCCC(=O)Nc1ccc2c(c1)CN(C(=O)CCSC)CC2 | 5 | 19 | -1 | -4 | . | .
COC(=O)Cn1c(=O)c2c(nc3n2CCCN3CCc2ccccc2)n(C)c1=O | 4 | 6 | -14 | -1 | . | .
Cc1ccc(NC(=O)CSc2nc3c(c(=O)[nH]2)CCC3)c(C)c1 | -2 | 5 | 11 | -1 | . | .
Cc1ccc(C)c(-n2cc(CNCCc3cnccn3)c(-c3ccccc3)n2)c1 | 8 | -275 | -25 | 54* | 79* | -1
CN(CC(=O)Nc1ccc(Cl)c(C(F)(F)F)c1)C(=O)c1cccc2cccnc12 | 3 | 7 | 3 | -2 | . | .
Cc1ccc(C)c(N2CCN(S(=O)(=O)c3ccc(-c4ccc(=O)[nH]n4)o3)CC2)c1 | 5 | -108 | -1 | 20* | 16 | 3
CCOc1ccc2c(c1)C(=O)C(=O)N2CC1COc2ccccc2O1 (centres undefined) | 7 | 31 | -25 | -7 | . | .
CCOC(=O)C1(CCCc2ccccc2)CCN(Cc2cn(CC)nc2C)CC1 | 0 | i | 0 | 315* | 20* | -1
CC(=O)c1ccc(NC(=O)Nc2ccc3c(c2)N(C)C(=O)CS3)cc1 | 2 | -293 | 12 | 50* | 120* | -1
CC1CCC(C(C)C)C(OC(=O)COC(=O)c2cc(O)ccc2N)C1 (centres undefined) | 7 | -134 | -44 | 24* | 0 | -10
N#C/C(=C(\O)Cc1ccccc1)c1nc2ccccc2[nH]1 | 0 | 11 | -7 | -2 | . | .
CC(=O)CSc1ccc(S(=O)(=O)N2CCN(C)CC2)cn1 | 1 | 15 | -4 | -4 | . | .
SMILES | HTR5A ag ctr | MOR-DOR inv ag | HTR5A inv ag | MOR-DOR ag | OPRM1-D1 ag cf | HTR5A ag ctr2
O=C1C=CC2(O[C@H](c3ccccc3)[C@@H](c3ccccc3)O2)[C@H](Sc2ccccc2O)C1 | -1 | 38 | 4 | -8 | . | .
CC(=O)Nc1ccc(CN2CCCC(CO)(Cc3ccccc3C)C2)cc1 (centres undefined) | 0 | -225 | -1 | 49* | 13 | -1
Cc1ccccc1N(CC(=O)N/N=C/c1ccc(F)cc1)C(=O)c1ccccc1 | 8 | -158 | -12 | 30* | 46* | 2
Nc1nonc1C(=O)NCCNCc1c(OCc2ccccc2F)ccc2ccccc12 | 2 | -118 | -6 | 22* | 121* | 6
O=C(COC(=O)c1ccc(O)cc1)c1ccc(S(=O)(=O)N2CCCCC2)cc1 | -3 | 3 | 7 | -1 | . | .
COc1ccc(-c2nc(CN3CCC(C(=O)NC4CCCC4)CC3)c(C)o2)cc1OC | 0 | i | 1 | 110* | 18* | 1
CC(c1ccccc1)N1CCC(CNC(=S)Nc2cccc(Cl)c2)C1 (centres undefined) | 0 | -96 | -10 | 19* | 1 | 28*
CC[C@@H](C)[C@H](CNC)NC[C@@H](Cc1cccc2ccccc12)NCCc1cccc(C(F)(F)F)c1 | 9 | -128 | -77 | 24* | -2 | 2
CC1CN(Cc2ccccc2)C(=O)NC1=O (centres undefined) | -5 | 9 | 18 | -2 | . | .
COCCN1CC(C(=O)NCc2ncccc2C)CCC1=O (centres undefined) | 1 | 4 | -11 | -1 | . | .
COc1ccccc1CNc1ccc(Br)cn1 | 1 | 7 | -3 | -2 | . | .
C/C(=N\NC(=O)c1cccc(S(=O)(=O)N2CCOCC2)c1)c1ccc(O)cc1 | 8 | i | -19 | 219* | -1 | 2
CC(C)(C)c1ccc(OCC(=O)Nc2ccc3c4c(cccc24)C(=O)NC3=O)cc1 | -3 | -96 | -2 | 19* | 0 | 0
O=[N+]([O-])c1ccc(O)c(CSc2nnnn2-c2ccccc2)c1 | 6 | 19 | 6 | -4 | . | .
Cn1c(-c2c(N)n(-c3ccccc3)c3nc4ccccc4nc23)nc2ccccc21 | -1 | -95 | 2 | 19* | 26* | 0
O=C(OCc1ccccc1)/C(=C/c1cccc(Br)c1)NC(=O)c1ccco1 | 2 | -115 | 2 | 21* | -2 | -3
O=C1NC(=Nc2ccccc2)c2ccc([N+](=O)[O-])cc21 | 3 | -18 | -24 | 4 | . | .
CCOC(=O)c1c(C)[nH]c(C(=O)OCC(O)=C(C#N)c2nc3ccccc3[nH]2)c1C | 13* | -193 | -50 | 38* | 31* | 7
CCOC(=O)C1(CC2CC2)CCN(Cc2cnc(N(C)C)s2)CC1 | -2 | -182 | -26 | 35* | 1 | 3
Cc1cc(C(C)(C)C)ccc1OCCCCN1CCCC1 | -5 | 14 | 7 | -2 | . | .
CC1=C(C(=O)Nc2ccccc2)C(c2ccc(C)cc2)N=C(Nc2nc3ccccc3o2)N1 (centres undefined) | 3 | -219 | -41 | 40* | 34* | 16
Cc1cc(C)c(OCC(=O)OC(C)C(=O)NC2CC2)c(C)c1 (centres undefined) | 0 | 14 | 24 | -3 | . | .
